Results taken from the supplement of paper PMC11219838.
A number with no mark means an inactive call.

What was measured:
Conditions in all cases: 60 µM; 5 days; temperature: 20 °C
Meloidogyne hapla J2 = assay: proportion of mobile M. hapla J2 relative to DMSO control (fraction of DMSO control); higher = more viable, less nematicidal, active = 0.7 or less
Summary of the method: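 Two biological replicates were run and averaged, each on 96-well plates in which about 25 M. hapla J2 sat in distilled water per well. Compound was pinned in to give 60 µM final and 0.6% v/v DMSO, and the sealed plates were shaken at 200 rpm and 20 °C for 5 days before 2 µL 1 M NaOH was added. Mobility was scored microscopically and divided by the mean from the plate's DMSO-only wells, of which there were eight.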

[1] = tested on: Caenorhabditis elegans dauer (daf-2(e1370)); assay: proportion of mobile C. elegans dauer larvae relative to DMSO control (fraction of DMSO control); higher = more viable, less nematicidal, active = 0.63 or less; extreme values may be limits of the assay
Summary of the method: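 Synchronized C. elegans larvae were kept for 48 h at 25 °C on MYOB plates seeded with E. coli OP50 to induce dauer formation, and roughly 20 dauers were transferred into each well of a 96-well plate containing liquid NGM. Compound was pinned in to a final concentration of 60 µM with 0.6% v/v DMSO, and the sealed plates were shaken at 200 rpm for 5 days at 20 °C. The fraction of mobile worms was scored under a dissection microscope against DMSO-only wells and averaged across two biological replicates.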

Ditylenchus dipsaci = assay: proportion of mobile D. dipsaci (mixed stage) relative to DMSO control (fraction of DMSO control); higher = more viable, less nematicidal, active = 0.86 or less; extreme values may be limits of the assay
Summary of the method: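 The worms, D. dipsaci raised on pea plants in Gamborg B-5 agar, were recovered through a filter funnel into water. Each well of a 96-well plate then held about 20 of them in distilled water plus pinned compound at 60 µM final (0.6% v/v DMSO), and the sealed plates were shaken at 200 rpm at 20 °C for 5 days. Following addition of 2 µL 1 M NaOH, mobile worms were counted by microscopy, and mobility was expressed against DMSO controls as the average of two biological replicates.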

| Structure (SMILES) | proportion of mobile M. hapla J2 (Meloidogyne hapla J2) | proportion of mobile C. elegans dauer larvae [1] | proportion of mobile D. dipsaci (Ditylenchus dipsaci) |
| --- | --- | --- | --- |
| Nc1nc(CSc2nnc(-c3ccccc3)o2)cs1 | 0.752 | 1 | 1 |
| CCc1nnc(NC(=O)CSc2nnc(-c3ccc(Cl)cc3Cl)o2)s1 | 0.875 | 1 | 1 |
| Clc1ccc(-c2nc(C3CCCCC3)no2)cc1 | 1.04 | 1 | 1 |
| Clc1ccc(OCc2nc(-c3cccs3)no2)cc1 | 0.923 | 1 | 1 |
| CCC(=O)Nc1ccccc1-c1nc(-c2cccnc2)no1 | 1.02 | 1 | 1 |
| COc1ccc(-c2nnc(SCC(=O)c3ccc4ccccc4c3)o2)cc1 | 1.03 | 1 | 1 |
| Brc1ccc(-c2noc(COc3ccc4c(c3)OCO4)n2)cc1 | 1.06 | 1 | 1 |
| Cc1ccc(SCc2nc(-c3cccnc3)no2)cc1 | 1.1 | 0.75 | – |
| COc1ccc(OC(C)c2nc(-c3cccnc3)no2)cc1 (stereo unspecified) | 0.966 | 1 | 1 |
| Cc1ccccc1OCc1nc(-c2ccccc2)no1 | 0.821 | 1 | 1 |
| CC(=O)Nc1ccc(NC(=O)c2ccccc2-c2nc(-c3cccc(C)c3)no2)cc1 | 1.01 | 1 | 1 |
| CCc1ccc(OCc2nc(-c3ccc(C)cc3)no2)cc1 | 1.04 | 1 | 1 |
| Cc1ccc(-c2nc(-c3ccccn3)no2)cc1C | 1.03 | 1 | 1 |
| Cc1cccc(-c2noc(-c3ccc4c(c3)OCO4)n2)c1 | 0.974 | 1 | 1 |
| CCOc1cc(C#N)ccc1OCc1nc(-c2cccs2)no1 | 1.07 | 1 | 1 |
| Cn1c(SCc2nc(-c3ccc(Br)cc3)no2)nnc1-c1ccco1 | 0.835 | 1 | 1 |
| FC(F)(F)c1cccc(-c2noc(-c3ccc4c(c3)OCO4)n2)c1 | 1.06 | 1 | 1 |
| COc1ccccc1-c1nnc(SCc2ccccc2C#N)o1 | 0.94 | 1 | 1 |
| Cc1cccc(-c2nc(-c3ccc4c(c3)OCO4)no2)c1 | 1.01 | 1 | 1 |
| COc1cccc(NC(=O)c2ccccc2-c2nc(-c3ccccc3Cl)no2)c1 | 0.918 | 1 | 1 |
| Cc1cc(Cl)ccc1OCc1nc(-c2ccc(F)cc2)no1 | 0.859 | 1 | 1 |
| COc1nc(-c2ccc(Cl)cc2)ccc1-c1noc(C)n1 | 1.03 | 1 | 1 |
| CCCSc1nnc(-c2ccc(Cl)cc2Cl)o1 | 0.991 | 0.143 (active) | 1 |
| COc1cccc(-c2nnc(SCC(=O)Nc3ccccc3)o2)c1 | 1.03 | 1 | 1 |
| Brc1ccc(-c2nnc(-c3cccs3)o2)o1 | 1.07 | 0.75 | 0.362 (active) |

| Structure (SMILES) | proportion of mobile M. hapla J2 (Meloidogyne hapla J2) | proportion of mobile C. elegans dauer larvae [1] | proportion of mobile D. dipsaci (Ditylenchus dipsaci) |
| --- | --- | --- | --- |
| CCN(Cc1ccccc1)C(=O)c1ccccc1-c1nc(-c2cccc(C)c2)no1 | 0.579 (active) | 1 | 1 |
| Clc1ccc(CSc2nnc(-c3ccccc3)o2)c(Cl)c1 | 1.03 | 1 | 1 |
| CCc1nc(-c2ccc(-c3ccccc3)nc2OC)no1 | 0.99 | 1 | 1 |
| Cc1cccc(-c2noc(-c3cc(Cl)ccc3Cl)n2)c1 | 1.08 | 1 | 1 |
| COc1ccccc1-c1noc(-c2ccccc2F)n1 | 0.91 | 1 | 1 |
| Cc1ccc(-c2nc(-c3ccc(Br)cc3)no2)cc1 | 0.916 | 1 | 1 |
| COc1ccc(-c2nnc(SCC(=O)Nc3cccc(Cl)c3Cl)o2)cc1 | 0.932 | 1 | 1 |
| CCCOc1ccc(-c2ccc(-c3nc(-c4ccccn4)no3)cc2)cc1 | 0.969 | 1 | 1 |
| Cc1cccc(-c2nnc(SCC(=O)NC(C)c3ccccc3)o2)c1 (stereo unspecified) | 0.89 | 1 | 1 |
| NC(=O)COc1ccccc1-c1nc(-c2ccccc2Cl)no1 | 0.851 | 1 | 1 |
| O=C(CSc1nnc(-c2cccc3ccccc23)o1)c1ccc(F)cc1 | 0.912 | 1 | 1 |
| CCOc1nc(-c2ccccc2)ccc1-c1noc(-c2cccc(C)c2)n1 | 0.805 | 1 | 1 |
| COc1ccccc1CC(=O)Nc1ccc(-c2noc(-c3ccc(Cl)cc3)n2)cc1 | 0.938 | 1 | 1 |
| Cc1ccc(OC(C)c2nc(-c3ccncc3)no2)cc1C (stereo unspecified) | 0.995 | 1 | 1 |
| CN(C)C(=O)c1ccccc1-c1nc(-c2ccc(Cl)cc2)no1 | 0.963 | 1 | 1 |
| Clc1ccc(OCc2nc(-c3ccccc3)no2)c(Cl)c1 | 0.796 | 1 | 1 |
| Cc1cc(C)c(NC(=O)CSc2nnc(-c3ccc(Br)cc3)o2)c(C)c1 | 1 | 1 | 1 |
| C=CCSc1nnc(-c2ccc(Br)cc2)o1 | 0.591 (active) | 1 | 0.85 (active) |
| CC(=O)Nc1ccc(-c2nc(-c3ccccc3)no2)cc1 | 0.961 | 1 | 1 |
| Cc1ccc(-c2noc(COc3ccc(Cl)cc3)n2)cc1 | 1.02 | 1 | 1 |
| Clc1ccc(OCc2nc(-c3ccc4c(c3)OCO4)no2)cc1 | 0.932 | 1 | 1 |
| Cc1ccc(C(=O)CSc2nnc(-c3ccccc3)o2)cc1 | 0.968 | 1 | 1 |
| CCCc1ccc(-c2nc(-c3ccc(F)cc3)no2)cc1 | 1.01 | 0.714 | 1 |
| COc1ccccc1-c1nnc(SCc2ccc(F)cc2)o1 | 0.329 (active) | 1 | 1 |
| COc1cccc(-c2noc(COc3cc(C)cc(C)c3)n2)c1 | 1.02 | 1 | 1 |

| Structure (SMILES) | proportion of mobile M. hapla J2 (Meloidogyne hapla J2) | proportion of mobile C. elegans dauer larvae [1] | proportion of mobile D. dipsaci (Ditylenchus dipsaci) |
| --- | --- | --- | --- |
| CC(C)Oc1ccc(-c2nc(-c3ccncc3)no2)cc1 | 1 | 0 (active) | 0.941 |
| Cc1cc(OCc2nc(-c3ccccc3)no2)ccc1Cl | 0.844 | 1 | 1 |
| Clc1ccc(OCc2nc(-c3ccccc3)no2)cc1 | 1.04 | 1 | 1 |
| CC(=O)c1cccc(NC(=O)CSc2nnc(-c3ccccc3)o2)c1 | 0.937 | 1 | 1 |
| COc1ccc(-c2nnc(SCC(=O)Nc3c(F)cc(F)cc3Br)o2)cc1 | 1.03 | 1 | 1 |
| COc1ccc(Cl)cc1NC(=O)CSc1nnc(-c2ccco2)o1 | 0.917 | 1 | 1 |
| Cc1ccc(-c2nnc(SCc3c(C)cc(C)cc3C)o2)cc1 | 0.926 | 1 | 1 |
| Cc1ccc(-c2noc(COc3ccc(C)cc3C)n2)cc1 | 1.02 | 1 | 1 |
| Cc1ccccc1-c1nc(-c2ccc(Cl)cc2)no1 | 0.841 | 1 | 1 |
| Cc1cccc(-c2nc(-c3ccc(Br)cc3)no2)c1 | 1.01 | 1 | 1 |
| CC(Oc1ccccc1)c1nc(-c2ccccn2)no1 (stereo unspecified) | 0.937 | 1 | 1 |
| Cc1cccc(-c2noc(COc3ccc(Cl)cc3C)n2)c1 | 0.925 | 1 | 1 |
| COc1nc(-c2ccccc2)ccc1-c1noc(-c2ccccc2C)n1 | 0.909 | 1 | 1 |
| CCCCc1ccc(-c2nc(-c3cccnc3)no2)cc1 | 0.977 | 1 | 1 |
| O=C(Nc1ccc(-c2noc(-c3ccc(Cl)cc3)n2)cc1)c1ccco1 | 1.04 | 1 | 1 |
| Clc1ccccc1OCc1nc(-c2ccc(Br)cc2)no1 | 1.02 | 1 | 1 |
| CCOc1nc(C)ccc1-c1noc(-c2cccc(C)c2)n1 | 0.847 | 1 | 1 |
| Fc1ccccc1-c1nc(-c2ccc(Cl)cc2)no1 | 0.956 | 1 | 1 |
| CCCC(=O)Nc1ccccc1-c1nc(-c2ccncc2)no1 | 0.99 | 1 | 1 |
| Cc1ccc(-c2noc(-c3ccc(C)cc3)n2)cc1 | 1.01 | 0.881 | 1 |
| COc1ccc(-c2noc(-c3ccccc3C(=O)Nc3cccc(C)c3C)n2)cc1 | 0.912 | 1 | 1 |
| Cc1ccc(OCc2nc(-c3cccnc3)no2)cc1C | 1.02 | 1 | 1 |
| Cc1ccc(-c2nnc(SCc3ccccc3Cl)o2)cc1 | 0.964 | 1 | 1 |
| CCCc1nnc(CSc2nnc(-c3ccc(Cl)cc3)o2)o1 | 0.983 | 1 | 0.812 (active) |
